# Data taken from PubChem BioAssay AID1159580 (chemical genetic matrix, 2015).
# In all, about 5,500 compounds went through this assay and about 2,000 (36%) were called active. About 18% were inconclusive and are not listed. The list shows a part of the results. A number with no mark means an inactive call. Cut-off read from the data, not from the text of the source: active = normalized growth mostly below about 0.91 (no sharp cut-off); inconclusive = no clear call, values can overlap the other calls; inactive = mostly above about 0.92.
# Test: chemical genetic growth profiling, strain panel (AID 1159580);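 note: tested at 20 µM; growth read once vehicle control cultures reached saturation at 30 °C; 1 = growth at the plate median or of vehicle wells; lower values mean less growth of the strain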
# Conditions: S. cerevisiae deletion strains, growth OD
smiles,measurement,setting,value
CC1(C)CCC2=C(O1)c1ccccc1C(=O)C2=O,normalized growth,"locus YAL013W, strain DEP1, active compounds read low",0.879 (active)
same,normalized growth,"locus YAL040C, strain CLN3, active compounds read low",1.02
same,normalized growth,"locus YCL061C, strain MRC1 (second series), active compounds read low",0.876 (active)
same,normalized growth,"locus YDR150W, strain NUM1, active compounds read low",0.857 (active)
same,normalized growth,"locus YDR363W, strain ESC2, active compounds read low",0.706 (active)
same,normalized growth,"locus YER002W, strain NOP16, active compounds read low",1
same,normalized growth,"locus YGR078C, strain PAC10, active compounds read low",0.977
same,normalized growth,"locus YMR263W, strain SAP30, active compounds read low",0.956
same,normalized growth,"locus YNL175C, strain NOP13, active compounds read low",0.973
same,normalized growth,"locus YNL197C, strain WHI3, active compounds read low",0.926
same,normalized growth,"locus YNL224C, strain SQS1, active compounds read low",1
same,normalized growth,"locus YOR083W, strain WHI5 (second series), active compounds read low",0.938
same,normalized growth,"locus YPL055C, strain LGE1, active compounds read low",0.769 (active)
same,normalized growth,"locus YPL241C, strain CIN2, active compounds read low",0.861 (active)
C=C(NC(=O)C(=C)NC(=O)c1csc(C2=NC3c4csc(n4)C4NC(=O)c5csc(n5)C(C(C)(O)C(C)O)NC(=O)C5CSC(=N5)C(=CC)NC(=O)C(C(C)O)NC(=O)c5csc(n5)C3(CC2)NC(=O)C(C)NC(=O)C(=C)NC(=O)C(C)NC(=O)C(C(C)CC)NC2C=Cc3c(C(C)O)cc(nc3C2O)C(=O)OC4C)n1)C(N)=O (centres undefined),normalized growth,"locus YAL021C, strain ccr4, active compounds read low",1.01
same,normalized growth,"locus YAL026C, strain drs2, active compounds read low",1.01
same,normalized growth,"locus YAL030W, strain snc1, active compounds read low",1.01
same,normalized growth,"locus YBL061C, strain skt5, active compounds read low",1
same,normalized growth,"locus YBR009C, strain hhf1, active compounds read low",1
same,normalized growth,"locus YBR023C, strain chs3, active compounds read low",1.01
same,normalized growth,"locus YBR171W, strain sec66, active compounds read low",1.02
same,normalized growth,"locus YBR231C, strain swc5, active compounds read low",1.01
same,normalized growth,"locus YBR279W, strain paf1, active compounds read low",0.986
same,normalized growth,"locus YCL011C, strain gbp2, active compounds read low",1
same,normalized growth,"locus YCL016C, strain dcc1, active compounds read low",1.02
same,normalized growth,"locus YCL061C, strain MRC1, active compounds read low",1.01
same,normalized growth,"locus YCL069W, strain vba3, active compounds read low",1.01
same,normalized growth,"locus YCR088W, strain abp1, active compounds read low",1.02
same,normalized growth,"locus YDL005C, strain med2, active compounds read low",0.993
same,normalized growth,"locus YDL040C, strain nat1, active compounds read low",0.993
same,normalized growth,"locus YDR001C, strain nth1, active compounds read low",1.01
same,normalized growth,"locus YDR069C, strain doa4, active compounds read low",1.01
same,normalized growth,"locus YDR137W, strain rgp1, active compounds read low",1.04
same,normalized growth,"locus YDR159W, strain sac3, active compounds read low",1
same,normalized growth,"locus YDR195W, strain ref2",1.01
same,normalized growth,"locus YDR297W, strain sur2, active compounds read low",1
same,normalized growth,"locus YDR334W, strain swr1, active compounds read low",1.02
same,normalized growth,"locus YDR335W, strain msn5, active compounds read low",0.991
same,normalized growth,"locus YDR392W, strain spt3, active compounds read low",1.01
same,normalized growth,"locus YEL003W, strain gim4, active compounds read low",1.01
same,normalized growth,"locus YEL037C, strain rad23, active compounds read low",1
same,normalized growth,"locus YEL061C, strain CIN8 (second series), active compounds read low",1.02
same,normalized growth,"locus YER015W, strain faa2, active compounds read low",0.993
same,normalized growth,"locus YER016W, strain bim1, active compounds read low",1
same,normalized growth,"locus YER111C, strain swi4, active compounds read low",1.03
same,normalized growth,"locus YER155C, strain BEM2 (second series), active compounds read low",1.06
same,normalized growth,"locus YFR010W, strain ubp6, active compounds read low",1.01
same,normalized growth,"locus YGL167C, strain pmr1, active compounds read low",1.01
same,normalized growth,"locus YGL173C, strain kem1, active compounds read low",1.01
same,normalized growth,"locus YGL227W, strain vid30, active compounds read low",0.989
same,normalized growth,"locus YGL240W, strain doc1, active compounds read low",1.01
same,normalized growth,"locus YGL253W, strain hxk2, active compounds read low",1.01
same,normalized growth,"locus YHR013C, strain ard1, active compounds read low",1.03
same,normalized growth,"locus YHR027C, strain rpn1, active compounds read low",1.01
same,normalized growth,"locus YHR030C, strain SLT2, active compounds read low",0.979
same,normalized growth,"locus YHR079C, strain IRE1, active compounds read low",0.99
same,normalized growth,"locus YHR142W, strain chs7, active compounds read low",1.03
same,normalized growth,"locus YJL092W, strain hpr5, active compounds read low",1.01
same,normalized growth,"locus YJL095W, strain BCK1 (second series), active compounds read low",1.01
same,normalized growth,"locus YJL095W, strain BCK1, active compounds read low",0.981
same,normalized growth,"locus YJL115W, strain asf1, active compounds read low",1.01
same,normalized growth,"locus YJL129C, strain trk1, active compounds read low",1
same,normalized growth,"locus YJL154C, strain vps35, active compounds read low",1.02
same,normalized growth,"locus YJL164C, strain tpk1, active compounds read low",1.01
same,normalized growth,"locus YJL166W, strain qcr8, active compounds read low",1.02
same,normalized growth,"locus YJL187C, strain SWE1, active compounds read low",1.01
same,normalized growth,"locus YJR066W, strain TOR1, active compounds read low",0.968
same,normalized growth,"locus YKL160W, strain elf1, active compounds read low",1.02
same,normalized growth,"locus YKR026C, strain gcn3, active compounds read low",0.997
same,normalized growth,"locus YKR091W, strain srl3, active compounds read low",0.984
same,normalized growth,"locus YLL001W, strain dnm1, active compounds read low",1.02
same,normalized growth,"locus YLL026W, active compounds read low",0.995
same,normalized growth,"locus YLL041C, strain sdh2, active compounds read low",1.01
same,normalized growth,"locus YLR027C, strain aat2, active compounds read low",0.999
same,normalized growth,"locus YLR113W, strain HOG1, active compounds read low",0.987
same,normalized growth,"locus YLR221C, strain rsa3, active compounds read low",0.994
same,normalized growth,"locus YLR258W, strain gsy2, active compounds read low",1.02
same,normalized growth,"locus YLR262C, strain YPT6 (second series), active compounds read low",1.04
same,normalized growth,"locus YLR320W, strain mms22, active compounds read low",1.02
same,normalized growth,"locus YLR342W, strain FKS1, active compounds read low",1.02
same,normalized growth,"locus YLR357W, strain rsc2, active compounds read low",0.969
same,normalized growth,"locus YLR370C, strain arc18, active compounds read low",1
same,normalized growth,"locus YLR384C, strain iki3, active compounds read low",1.01
same,normalized growth,"locus YML120C, strain ndi1, active compounds read low",1
same,normalized growth,"locus YMR058W, strain fet3, active compounds read low",1
same,normalized growth,"locus YMR125W, strain sto1, active compounds read low",1.01
same,normalized growth,"locus YMR129W, active compounds read low",0.999
same,normalized growth,"locus YMR205C, strain PFK2, active compounds read low",1.01
same,normalized growth,"locus YMR231W, strain pep5, active compounds read low",0.983
same,normalized growth,"locus YNL071W, strain lat1, active compounds read low",1.01
same,normalized growth,"locus YNL183C, strain NPR1, active compounds read low",0.971
same,normalized growth,"locus YNL209W, strain ssb2, active compounds read low",1
same,normalized growth,"locus YNL248C, strain rpa49, active compounds read low",0.994
same,normalized growth,"locus YNL322C, strain KRE1 (second series), active compounds read low",1.02
same,normalized growth,"locus YNR049C, strain mso1, active compounds read low",1.01
same,normalized growth,"locus YOR001W, strain rrp6, active compounds read low",1.02
same,normalized growth,"locus YOR070C, strain gyp1, active compounds read low",1.01
same,normalized growth,"locus YOR080W, strain dia2, active compounds read low",1.02
same,normalized growth,"locus YOR083W, strain WHI5, active compounds read low",1.01
same,normalized growth,"locus YOR106W, strain vam3, active compounds read low",1.03
same,normalized growth,"locus YOR231W, strain MKK1, active compounds read low",0.981
same,normalized growth,"locus YOR265W, strain rbl2, active compounds read low",1.02
same,normalized growth,"locus YOR270C, strain vph1, active compounds read low",1
same,normalized growth,"locus YOR290C, strain snf2, active compounds read low",1.01
same,normalized growth,"locus YPL051W, strain arl3, active compounds read low",1.01
same,normalized growth,"locus YPL078C, strain atp4, active compounds read low",1.01
same,normalized growth,"locus YPL106C, strain sse1, active compounds read low",0.982
same,normalized growth,"locus YPL240C, strain hsp82, active compounds read low",0.997
same,normalized growth,"locus YPL256C, strain CLN2, active compounds read low",0.979
